# Compound activity: PubChem, National Center for Advancing Translational Sciences (NCATS)
# BRCA1 expr act – qHTS Assay to Identify Small Molecule Activators of BRCA1 Expression; actives 1.1% (n = 380,000); MCF7-BRCA1-FFLuc reporter, luminescence, 48 h; response scale: scaled: vehicle 0%, 10 µM genistein 100%; Potency, µM (titrated, usually from 46.1 µM), inactives show at the highest dose activation, usual class: activators; further: nearly all actives have a fitted effect of over 80% in size
#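 Luminescence from a BRCA1-driven firefly luciferase in MCF7 cells was the read-out, taken 15 min after substrate addition following 48 h compound exposure at 37 °C. Data were normalized to a 10 microM genistein control and DMSO vehicle.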
# ERG Ets-DNA blk – qHTS for Small Molecule Inhibitors of the ERG Ets/DNA interaction. Potency, µM (titrated, usually from 76.9 µM), without a hit: top-dose FP activity, negative = inhibition, hits mostly inhibitors. actives 0.028% (n = 370,000). fluorescence polarization, His-ERG Ets domain / labelled DNA; active means well fitted inhibition curve with a large enough effect in the polarisation, with a control signal flat; inconclusive means small, poorly fitted or top-dose-only effect, or effect the other way, or a change in a side signal; inactive means no such curve, though single readings can be large or run the other way; the % refers to the polarisation;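 further: polarization taken with two DNA probes labelled with fluorescein and Texas red; % of control where 0% means no effect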
# Target sequence (P11308 whole entry, looked up, the tested form may be a part): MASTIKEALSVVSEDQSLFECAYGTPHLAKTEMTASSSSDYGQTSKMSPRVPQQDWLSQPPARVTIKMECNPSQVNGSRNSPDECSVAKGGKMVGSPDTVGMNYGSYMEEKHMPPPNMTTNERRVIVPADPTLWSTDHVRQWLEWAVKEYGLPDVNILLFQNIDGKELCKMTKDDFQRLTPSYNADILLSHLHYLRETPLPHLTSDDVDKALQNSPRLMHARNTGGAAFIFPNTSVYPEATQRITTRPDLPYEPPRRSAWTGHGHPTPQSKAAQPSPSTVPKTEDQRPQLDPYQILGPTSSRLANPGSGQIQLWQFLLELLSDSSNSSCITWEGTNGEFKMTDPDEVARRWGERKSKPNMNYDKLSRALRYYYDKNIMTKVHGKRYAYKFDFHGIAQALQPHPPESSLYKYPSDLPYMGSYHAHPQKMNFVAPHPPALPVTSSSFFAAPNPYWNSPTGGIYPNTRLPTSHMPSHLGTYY
#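 His-tagged ERG Ets domain (1 uM in the protein solution; 300mM KCl, 50mM Tris-HCl, 1mM EDTA, 1mM DTT, pH 7.5) received compound, then a probe mix of 5 nM fluorescein-DNA and 100nM Texas-615-DNA. Fluorescence polarization was read for both dyes.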
# B2AR arrestin – qHTS assay of beta-arrestin-biased ligands of beta2-adrenergic receptor | AID 492947, 2010 | Potency, µM (doses to about 46.1 µM), without a hit: at the highest dose activation, hits mostly activators | beta-arrestin recruitment to beta2AR, cell-based reporter | actives 0.02% (n = 330,000);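 further: 0% = DMSO controls and full agonism = EC100 isoproterenol or metaproterenol; nearly all actives have a fitted effect of over 65% in size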
# Mito fusion yeast – qHTS Assay for Small Molecule Inhibitors of Mitochondrial Division or Activators of Mitochondrial Fusion; S. cerevisiae fusion-defective mutant growth rescue, CellTiterGlo 48 h; Potency, µM (top dose mostly 46.1 µM), without a hit: top-dose growth rescue (activation), actives largely listed as activators; actives 0.23% (n = 320,000); AID 485298, 2010; further: % of control where 0% means no effect; nearly all actives have a fitted effect of over 45% in size
#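 Luminescent cell viability in 1536-well qHTS format served as the measure of rescued growth in ts fusion-mutant S. cerevisiae cultured on non-fermentable YPEG for 48 hours at 37C.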
# * hit, by the source's call; ? = inconclusive; . = no result given. An excerpt weighted towards active compounds, which were near 1.2% of everything screened. Unless noted, the call rests on the fitted dose curve; in most records, active means well fitted curve in the direction sought with a large enough effect; inconclusive means small, poorly fitted or top-dose-only effect, or another doubt; inactive means no such curve, though single readings can be large; an effect the other way counts as inactive or inconclusive. Potency means the concentration at half of the fitted maximal effect.
SMILES,BRCA1 expr act,ERG Ets-DNA blk,B2AR arrestin,Mito fusion yeast
CCOc1ccc(C(=O)NCCc2sc(-c3ccc(F)cc3)nc2C)cc1,.,8%,.,.
O=C(NCCc1ccccn1)c1cc2ccccc2o1,10µM*,-4%,1%,-3%
COc1cccc(C(=O)OCC(=O)Nc2sc3c(c2C(N)=O)CCC3)c1O,-30%,6%,0%,-1%
N#C/C(C(=O)Oc1ccccc1)=C1\C=CC=CN1,3.2µM*,-13%,0%,-6%
N#CCC(=O)N/N=C/c1cccc(Oc2ccccc2)c1,-11%,8%,0%,-2%
Cn1cc(CCC(=O)NCc2cccc(Cl)c2)c2ccccc21,-18%,2%,0%,32µM*
Cc1cc(C)cc(NC(=O)C2CCCN(c3nnc(-n4c(C)ccc4C)s3)C2)c1 (stereo not drawn),-35%,1%,.,.
CCOC(=O)c1c(S(=O)(=O)N2CCCC(C(=O)NCc3ccc(Cl)cc3)C2)c(C)n(C)c1C (stereo not drawn),.,3%,.,.
CCCOc1ccc(-c2csc(N)n2)cc1[N+](=O)[O-],7.9µM*,.,0%,12%
COc1ccc(-c2cc3nc4ccccc4n3c(N)c2C#N)cc1,4µM*,-3%,-1%,0%
COc1ccc2nc(/N=C(\N)NC(=O)C(C)(C)C)nc(C)c2c1,11µM*,0%,0%,2%
Cc1ccc(C)n1-c1nnc(N2CCCC(C(=O)NCc3cccc(Cl)c3)C2)s1 (stereo not drawn),.,-1%,.,.
O=C(c1ccc2c(c1)N(Cc1cccc(Cl)c1)C(=O)c1ccccc1S2(=O)=O)N1CCc2ccccc21,.,0%,.,.
Cc1cc(C(=O)COC(=O)Cc2n[nH]c(=O)c3ccccc23)c(C)n1CC(F)(F)F,0%,-5%,0%,3%
O=C(Nc1cccc(C(F)(F)F)c1)c1cc2nc(-c3ccc4c(c3)OCO4)cc(C(F)(F)F)n2n1,.,-20%,.,.
O=c1cc(CSc2nnc(NC3CCCCC3)s2)nc2sccn12,-12%,1%,0%,21%
O=C(COc1ccc(Br)cc1Cl)NC(=O)NC1CCCC1,?,2%,0%,9%
CCc1ccc(NC(=O)CC2C(=O)N(c3cccc(C)c3)C(=O)N2Cc2cccs2)cc1 (stereo not drawn),.,0%,.,.
Cc1ccc(-n2c(-c3ccccc3)nsc2=NC#N)cc1,-54%,.,.,.
Nc1c(C(=O)Nc2ccc(Cl)cc2)oc2ccccc12,2.5µM*,5%,-1%,8%
COC(=O)C1=C(C)NC(=O)/C1=C\c1cc(C)n(-c2ccccc2)c1C,7.1µM*,-15%,0%,-2%
Cc1ccc(C2(c3noc(CN(C)Cc4ccccn4)n3)CCCC2)cc1,-14%,-1%,3%,-1%
O=C(Nc1nccs1)c1ccc(CSc2ccccc2)o1,2.8µM*,9%,0%,8%
COc1cc(/C=N/NC(=O)c2ccoc2C)cc(OC)c1OC,37%,6%,.,.
Cc1ccc2c(c1)NC(=O)c1cccnc1N2,4.5µM*,5%,-1%,0%
SMILES,BRCA1 expr act,ERG Ets-DNA blk,B2AR arrestin,Mito fusion yeast
O=C(C1CCC1)N1CCCc2cc(S(=O)(=O)Nc3ccc(F)cc3)ccc21,.,0%,.,.
CC1CCC(NC(=O)C(=O)Nc2ccc3c(c2)OCO3)CC1 (stereo not drawn),2.8µM*,1%,0%,3%
O=C1/C(=C/c2ccsc2)CC/C1=C\c1cccs1,.,.,.,12µM*
O=C(NNC(=O)c1ccccc1F)c1cccs1,5.6µM*,-2%,0%,2%
CCC(=O)N/C(N)=N/c1nc2ccccc2o1,2µM*,1%,0%,8%
O=C(CNC(=O)c1ccco1)Nc1ccc(Cl)cc1,13µM*,-7%,0%,1%
Cc1ccc(NC(=O)C(=O)NNC(=O)c2cccs2)cc1,37%,-7%,0%,0%
Cc1noc(C)c1S(=O)(=O)Nc1ccc(C(=O)Nc2ccc(Br)cc2)cc1,-32%,-2%,.,.
COc1ccccc1N1CCN(C(=O)CN2C(=O)COc3ccc(S(=O)(=O)N4CCOCC4)cc32)CC1,9%,-2%,.,.
Cc1ccc(C(=O)Nc2ccc(N3CCN(C)CC3)cc2)cc1,1.3µM*,7%,0%,1%
Nc1ccc(C#Cc2ccccc2)cc1,41%,-4%,0%,3%
Cc1ccc(NC(=S)NC(=O)C2CC2)c(C)c1,11µM*,-3%,0%,-18%
C/C(=N\Nc1nccnc1Cl)c1ccc(O)cc1,68%,-13%,0%,-3%
COC(c1ccccc1)c1nnc(CCC(=O)N(C)Cc2cccc(-n3cccn3)c2)o1 (stereo not drawn),13µM*,-13%,0%,-2%
COc1cc(CNC(=O)C2CC2)ccc1OCc1ccccc1,13µM*,0%,-1%,-4%
COc1ccc(CNC(=O)CCc2c(C)nc3c4cccnc4nn3c2C)cc1,.,0%,.,.
Nc1ccc(CSc2ccc(Cl)cc2)c(Cl)c1,1.8µM*,-1%,.,.
Cc1cccc(Cn2cccc2CNS(=O)(=O)c2ccc(C)c(C)c2)c1,0%,-5%,.,.
c1ccc(C(Cc2nc(-c3ccccn3)no2)c2ccccc2)cc1,53%,4%,0%,20%
Cc1ccc(OCC(=O)Nc2ccc(Cl)cc2)c([N+](=O)[O-])n1,11µM*,14%,-1%,14%
c1ccc2c(c1)NC1(CCCCCC1)n1c-2nc2ccccc21,2.8µM*,-6%,0%,-3%
O=C(Nc1nc(-c2ccccc2)cs1)C1CCCCN1S(=O)(=O)c1ccc(Cl)cc1 (stereo not drawn),-60%,2%,0%,18µM*
O=C(CSc1nc2ccccc2[nH]1)c1c[nH]c2ccccc12,30%,17%,0%,1%
Cc1ccc(C)c(Cn2c(=O)n(CC3CCC(C(=O)N4CCOCC4)CC3)c(=O)c3sccc32)c1 (stereo not drawn),.,-2%,.,.
O=C(COc1ccc(Cl)cc1Cl)NC(=O)NC1CCCC1,4µM*,-6%,0%,16%
SMILES,BRCA1 expr act,ERG Ets-DNA blk,B2AR arrestin,Mito fusion yeast
Cn1c(SCC(=O)N/N=C/C=C/c2ccco2)nc2ccccc21,-22%,-4%,18µM*,3%
CCc1ccc(C(=O)c2cn(CC(=O)NCCc3ccccc3)c3nc(C)ccc3c2=O)cc1,.,11%,.,.
O=C(Nc1ccc(-c2nc3cccnc3s2)cc1)c1ccc(Cl)nc1,1.8µM*,-4%,-1%,-1%
COc1cc2nc(N3CCCCC3)nc(NC3CCN(C)CC3)c2cc1OC,-51%,.,.,.
O=C(CCc1ccccc1)c1ccc2c(c1)OCCCO2,3.5µM*,4%,0%,7%
COC(=O)N/N=C\c1ccccc1OC/C=C/c1ccccc1,11µM*,-12%,0%,-2%
COc1ccc(/C(N)=N/OC(=O)c2cccs2)cc1OC,8.9µM*,-2%,0%,-3%
